High-throughput results deposited in PubChem BioAssay by several laboratories.
AHR act – activators of human aryl hydrocarbon receptor; P35869; AHR-responsive luciferase reporter cells, luminescence; activation, % at 5 µM; hit rate 2.5% among 320,000; AID 2796; in the data active = activation above about 47%;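 also: 0% = vehicle wells and 100% = reference agonist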
ALR H2O2 inh – blocks human ALR sulfhydryl oxidase activity. P55789. purified ALR, DTT oxidation, H2O2 HRP-luminol luminescence. inhibition, % (no concentration beside the values). hit rate 3.8% among 290,000. AID 485317;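 active = mean replicate inhibition above about 79%, with every replicate also reaching it, limit read from the data; inconclusive = only one of the two criteria met; inactive = mean below limit and not every replicate reaching it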
Target sequence (P55789 whole entry, looked up): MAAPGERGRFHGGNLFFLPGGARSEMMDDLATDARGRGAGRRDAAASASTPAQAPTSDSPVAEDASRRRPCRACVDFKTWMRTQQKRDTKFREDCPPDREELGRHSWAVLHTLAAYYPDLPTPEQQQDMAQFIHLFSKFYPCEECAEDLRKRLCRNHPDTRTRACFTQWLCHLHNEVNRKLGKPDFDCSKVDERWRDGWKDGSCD
A1 inh – inhibitors of the anti-apoptotic protein A1, read as caspase activation; MEF A1-2A-BIM cells, Caspase-Glo 3/7 luminescence, 3 h; percent of clofoctol response, vehicle zero; caspase activation, % (no concentration beside the values); hit rate 0.066% among 330,000;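 active = over half of replicate activation scores above 10%, or exactly half above 10 with the replicate mean above 10; inconclusive = replicate mean below 10 yet half the replicates above 10; inactive = over half of replicates below 10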
SUMO Mot1 rescue – blocks SUMOylation pathway, rescuing yeast Mot1-301 growth | S. cerevisiae Mot1-301 growth rescue, ATP luminescence, 38.5C; percent above DMSO median, 100 means doubled | growth rescue, % at 18.8 µM | hit rate 1% among 320,000 | AID 2716;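 active = every valid replicate shows activation above 250% relative to neutral control wells; inactive = the rest, any valid replicate at or below 250%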;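 also: OY570 slx delta 5 strain wells were the positive control but not used for scaling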
VLA-4 inh – inhibition in a human VLA-4 binding assay. hit rate 0.2% among 330,000. inhibition, % (about 7 µM as worked out from the volumes in the protocol). P13612. VLA-4 expressing cells, ligand binding flow cytometry; in the data active = inhibition above about 50%
Efflux pump mplx – antifungal efflux pump inhibition, Nile Red retention | S. cerevisiae Candida pump triplex | inhibition, % at 10 µM | hit rate 0.44% among 330,000 | AID 485275;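 active = plate passing quality check with inhibition over a set limit, or well fluorescence over plate mean plus 4 SD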;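 also: Nile Red retained in pooled yeast measured as flow cytometry median fluorescence; 0% = buffer negative control and 100% = Enniatin B positive control; higher means more Nile Red kept so more efflux inhibition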
Yeast cmpd fluor – counter-screen for efflux pump inhibitors: compound fluorescence | S. cerevisiae AD/pABC3, flow cytometry | shares compounds with Efflux pump mplx | AID 588517 | hit rate 4% among 1,700 | fluorescence ratio to DMSO, % at 10 µM;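 active = fluorescence ratio to DMSO above its plate's cutoff, the plate mean ratio plus 5 SD, cut at about 210% in these data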;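 also: unstained yeast with no Nile Red so the signal is compound autofluorescence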
Mdr1 pump inh – blocks the Candida albicans Mdr1 efflux pump in yeast; inhibition, % at 10 µM; S. cerevisiae AD/CaMDR1, Nile Red efflux, flow cytometry; AID 588518; shares compounds with Efflux pump mplx; hit rate 1% among 1,700; in the data active = inhibition above about 26%;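 also: 0% = DMSO vehicle and 100% = reference inhibitor; higher means more Nile Red retained so more efflux inhibition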
Cdr2 pump inh – blocks the Candida albicans Cdr2 efflux pump in yeast; shares compounds with Efflux pump mplx; S. cerevisiae AD/CaCDR2, Nile Red retention, flow cytometry; Nile Red retention ratio vs DMSO, % at 10 µM; hit rate 4% among 1,700; AID 588520; in the data active = Nile Red retention ratio vs DMSO above about 190%;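 also: higher ratio means more blocking of Cdr2 efflux of the dye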
CaCdr1 efflux inh – Candida Cdr1 efflux pump inhibition; shares compounds with Efflux pump mplx; S. cerevisiae AD/CaCDR1, Nile Red efflux, flow cytometry; inhibition, % at 10 µM; hit rate 1% among 1,700; AID 588522;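 active = inhibition above the screen-wide mean plus twice its standard deviation, cut at about 32% in these data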
The depositor's hits bear a star; ? = inconclusive; · = no result shown; + = active, no number. Shown are actives, neighbours in structure and some others; about 7.2% of the full set was active somewhere.

SMILES	AHR act	ALR H2O2 inh	A1 inh	SUMO Mot1 rescue	VLA-4 inh	Efflux pump mplx	Yeast cmpd fluor	Mdr1 pump inh	Cdr2 pump inh	CaCdr1 efflux inh
CCN(CC)C(=O)CSc1nc2ncc(Cl)cc2[nH]1	44	-7	1	-8	14	0	·	·	·	·
CN(C)c1ccc(/C=C2/C=C(c3ccc4c(c3)CCCC4)OC2=O)cc1	7	-7	0	-34	-146	0.8*	132	0	148	0
O=C(COC(=O)CCNS(=O)(=O)c1ccccc1)Nc1ccc(OC(F)F)cc1	-1	0	0	6	10	0	·	·	·	·
COc1ccc(-n2c(Cc3cccn3C)nnc2SCC(=O)Nc2ccccc2F)cc1	-1	22	0	-3	33	0	85	0	91	0
O=C(CCS(=O)(=O)c1ccc(Br)cc1)N1CCN(c2ccccc2Cl)CC1	-4	-9	0	9	·	0	·	·	·	·
C/C(=N\NC(=O)c1ccncc1)c1ccc(N2CCOCC2)cc1	7	60	1	-8	4	0	·	·	·	·
O=C(CSc1nnc(-c2ccccc2O)n1Cc1ccccc1)NNC(=O)c1ccccc1O	20	12	0	-13	2	29*	91	0	97	0
O=C1N=c2ccccc2=C1c1sc(NS(=O)(=O)Cc2ccccc2)nc1O	21	·	-3	-8	2	0.7*	97	0	94	0
CC#C[C@]1(O)CC[C@H]2[C@@H]3CCC4=CC(=O)CCC4=C3[C@@H](c3ccc(N(C)C)cc3)C[C@@]21C	4	·	0	161	8	0	·	·	·	·
CCCn1c(-c2cc(OC)c(OC)c(OC)c2)nc2c1c(=O)[nH]c(=O)n2Cc1ccccc1	4	·	1	11	0	0.7*	99	0	110	0
CCCN(CCC)C(=O)NC1CC(=O)N(c2ccc(OC)cc2)C1 (centres undefined)	5	-2	-1	8	7	0	·	·	·	·
Cc1ccc(C2=CSC3=NCCN23)cc1	2	42	0	1	4	0	·	·	·	·
c1cc2ccc3ccc(CN4CCOCC4)c4ccc(c1)c2c34	6	-22	0	53	1	1.1*	106	0	101	0
CC(=O)NC(CC(=O)N(Cc1ccccc1)c1cccc(C)c1)c1ccccc1 (centres undefined)	4	-13	0	-12	-9	0	·	·	·	·
CC1(C)CC2(CC(c3cccs3)c3cc(Cl)c(O)cc3O2)NC(=S)N1 (centres undefined)	-1	-31	0	0	2	53*	102	75*	114	0
CCn1c(=O)n(-c2ccc(Cl)cc2)c(=O)c2c3c(sc21)COC(C)(C)C3	-1	1	0	435	-10	0	·	·	·	·
CC[n+]1c(/C=C/c2ccc(OC)c(OC)c2)ccc2ccccc21	13	20	0	41	-18	0.7*	177	0	107	0
CCC(C)[C@H](NC(=O)OC(C)(C)C)C(=O)N/N=C/c1cccc2nccnc12 (some centres undefined)	1	·	0	-3	18	0	·	·	·	·
O=C(Oc1c(-c2ccccc2)c(=O)n2c3c(cccc13)CC2)c1ccco1	-2	8	0	-3	-5	0	97	0	106	0
CCc1ccc(-c2cc(C(=O)Nc3ccc(S(=O)(=O)NC(C)=O)cc3)c3ccccc3n2)cc1	7	10	1	-8	8	0	104	0	97	0
COc1ccc(S(=O)(=O)N(C)C[C@H]2Oc3c(NC(=O)Nc4ccc(C(F)(F)F)cc4)cccc3C(=O)N([C@H](C)CO)C[C@@H]2C)cc1	1	-2	0	-10	13	34*	104	0	114	0
CCc1ccc(C2C(C(=O)O)c3ccccc3C(=O)N2C)cc1 (centres undefined)	-1	-15	0	-2	-21	1.9*	105	0	100	0
COc1ccccc1/C=C/C=N/n1c(-c2ccncc2)n[nH]c1=S	29	18	0	6	9	0	·	·	·	·
Cn1ccc(/C=N/N=C2/NC(=O)CS2)n1	3	-3	0	14	2	0	·	·	·	·
Cc1cc(NS(=O)(=O)c2ccc(NC(=O)CN3C(=O)NC(C)(c4ccccc4)C3=O)cc2)nc(C)n1 (centres undefined)	-3	-3	0	15	8	0	·	·	·	·
SMILES	AHR act	ALR H2O2 inh	A1 inh	SUMO Mot1 rescue	VLA-4 inh	Efflux pump mplx	Yeast cmpd fluor	Mdr1 pump inh	Cdr2 pump inh	CaCdr1 efflux inh
Cc1ccc(-n2nc3c(=O)n(CCCC(=O)NCc4ccc(C)o4)nc(C)c3c2C)cc1	-1	·	3	43	-3	0	103	0	98	0
COc1ccc(C2CCCN2CC(O)COc2ccccc2C(C)C)cc1 (centres undefined)	12	·	0	11	-4	0	·	·	·	·
C/C(=N\Nc1ccc(F)cc1F)c1cccs1	0	-8	-1	184	19	0	·	·	·	·
COc1ccc2nc(NC(=S)N(C)C)sc2c1	-10	73	1	-21	9	0	·	·	·	·
COc1ccc(C(=O)CC(=O)C(=O)Nc2ccc(Cl)cc2)cc1	1	-3	1	-14	10	1.4*	82	0	172	1
CC1=NN(c2nc3ccccc3[nH]2)C(=O)/C1=C/N(C)C	2	-3	-10	-59	24	2.4*	112	0	104	0
CC1(C)C(C=C(Cl)Cl)C1C(=O)N1CCN(c2ccccc2)CC1 (centres undefined)	-4	10	0	17	10	0	·	·	·	·
CN(C)C(=O)CSc1ccc(S(=O)(=O)N2CCOCC2)cn1	1	·	1	-3	11	0	·	·	·	·
CS(=O)(=O)NCCC1=CCCCC1	3	-9	0	56	6	0	·	·	·	·
O=C1C(Cl)=C(Nc2ccc3cn[nH]c3c2)C(=O)c2ccccc21	70*	-106	3	1	26	0.7*	97	0	135	0
O=C(c1cc(COc2cccc(C(F)(F)F)c2)on1)N1CCC(c2ccncc2)CC1	-5	-2	0	298	11	0.5*	146	3	206*	3
CC1c2ccccc2N(NC(=O)Cc2ccccc2)C1C (centres undefined)	-2	29	0	5	8	0	·	·	·	·
